Rows were chosen to be rich in hits. Some 2.4% of all compounds tested hit in one or more screens of this group.
POLK inh = blocks human DNA polymerase kappa activity; Q9UBT6; purified Pol kappa, fluorescent DNA synthesis assay, 10 min; Potency, µM (titrated, usually from 107 µM), hits mostly inhibitors; hit rate 0.53% among 400,000; AID 588579
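Readout: fluorescence, taken kinetically at 0 and 10 min. Conditions: 10 nM Pol kappa, 15 min RT compound preincubation, 50 nM substrate final. Controls: enzyme-free buffer wells.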
Pol beta inh = blocks human DNA polymerase beta activity; Pol beta primer extension/strand displacement, fluorescence kinetic; Potency, µM (series often up to 114 µM), usual class: inhibitors; hit rate 1.3% among 340,000
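Enzyme-only controls used 10 nM Pol beta; buffer lacking enzyme served as negative control. Compound preincubated 15 min, then 50 nM substrate added; 0 and 10 min reads at room temperature.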
TDP1 inh = TDP1 (human) enzyme inhibition; Q9NUW8; recombinant TDP1, AlphaScreen DNA substrate cleavage; Potency, µM (top dose mostly 130 µM), hits mostly inhibitors; hit rate 0.28% among 350,000; AID 485290; further: nearly all actives have a fitted effect of over 40% in size
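Enzyme-compound mixtures sat 15 min at room temperature, followed by a 5 min reaction with 15 nM final substrate and 10 min with AlphaScreen beads. Recombinant human Tdp1 was used at 1 nM final.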
POLI inh = inhibitors of human DNA polymerase iota | Q9UNA4 | Pol iota fluorescent replication assay, 10 min | Potency, µM (top dose mostly 115 µM), most hits filed as inhibitors | hit rate 1% among 390,000
Target sequence (Q9UNA4 whole entry, looked up): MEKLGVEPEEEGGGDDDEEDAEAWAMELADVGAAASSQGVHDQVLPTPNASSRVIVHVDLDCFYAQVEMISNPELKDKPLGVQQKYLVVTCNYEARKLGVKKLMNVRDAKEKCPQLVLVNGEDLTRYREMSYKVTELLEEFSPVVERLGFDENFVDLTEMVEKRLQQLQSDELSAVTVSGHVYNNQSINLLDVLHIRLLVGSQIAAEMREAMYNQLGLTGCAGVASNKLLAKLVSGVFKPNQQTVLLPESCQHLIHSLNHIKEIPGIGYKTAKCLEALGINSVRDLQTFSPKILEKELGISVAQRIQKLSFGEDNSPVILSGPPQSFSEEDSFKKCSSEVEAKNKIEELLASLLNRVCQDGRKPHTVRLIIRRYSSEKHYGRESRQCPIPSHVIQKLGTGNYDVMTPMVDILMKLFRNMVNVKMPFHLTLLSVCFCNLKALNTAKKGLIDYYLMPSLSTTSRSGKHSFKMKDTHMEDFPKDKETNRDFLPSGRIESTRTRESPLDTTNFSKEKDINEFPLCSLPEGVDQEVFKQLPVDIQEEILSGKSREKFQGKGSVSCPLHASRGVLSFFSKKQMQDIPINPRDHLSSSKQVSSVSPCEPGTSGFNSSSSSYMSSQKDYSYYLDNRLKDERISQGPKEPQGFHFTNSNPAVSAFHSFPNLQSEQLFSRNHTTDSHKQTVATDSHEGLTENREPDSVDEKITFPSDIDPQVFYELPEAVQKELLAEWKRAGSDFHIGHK
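Pol iota at 10 nM preincubated 15 min with compounds at room temperature; reaction started with fluorescent substrate, 50 nM final. Fluorescence read kinetically at 0 and 10 min; buffer-only wells as negative control.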
Pol eta inh = DNA polymerase eta (human) inhibition; Q9Y253; recombinant Pol eta, fluorescent DNA replication assay; Potency, µM (series often up to 114 µM), most hits filed as inhibitors; hit rate 1.2% among 390,000; AID 588591
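Pol eta at 10 nM preincubated with compounds 15 min at room temperature; reaction started with fluorescent substrate (50 nM final) and read kinetically at 0 and 10 min.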
Each line names hits and unclear results; the compound was inactive in the other large screens; ! = not confirmed by another sample. The call rests on the fitted dose curve; in most records, active means well fitted curve in the direction sought with a large enough effect; inconclusive means small, poorly fitted or top-dose-only effect, or another doubt; inactive means no such curve, though single readings can be large; an effect the other way counts as inactive or inconclusive.

CC(=O)N1CCCC1c1nc2ccccc2n1Cc1cccc(C)c1 (stereo not drawn)	none
CC(=O)Nc1ccc(S(=O)(=O)N2CCN(S(=O)(=O)c3ccc4c(c3)OCCO4)CC2)cc1	none (no result: POLK inh, Pol beta inh, POLI inh, Pol eta inh)
CCOC(=O)C1=C(C)N=C2SC(C(=O)OC)=CC(=O)N2C1c1ccc(OC)cc1 (stereo not drawn)	POLI inh 89.1µM
COCCNC(=O)CCn1c(=O)c2cc(OC)c(OC)cc2n(CC(=O)Nc2ccc(F)c(Cl)c2)c1=O	none
COc1cc(C(=O)O[C@H]2C/C(C)=C/CC/C(C)=C/[C@@H](O)C2C(C)C)ccc1O (stereo partly drawn)	POLK inh inconclusive (no result: Pol beta inh, POLI inh, Pol eta inh)
CCCNC(=O)c1ccc(Cn2cc(C(F)(F)F)ccc2=O)cc1	POLI inh 89µM
O=C(/C=C/c1ccccc1)/C=C/c1ccccc1	POLI inh inconclusive, Pol eta inh 18µM (no result: TDP1 inh)
COc1ccc(-c2nc3c(=O)n(C)c(=O)nc-3n(C)n2)cc1	none (no result: Pol beta inh, Pol eta inh)
COc1cc(/C=C2\C(=N)N3N=C(C)SC3=NC2=O)cc(OC)c1OCCOc1ccccc1C	POLI inh inconclusive (no result: TDP1 inh)
Cc1cc(NS(=O)(=O)c2ccc(NC(=O)CCCOc3ccccc3C)cc2)nc(C)n1	POLI inh 10µM, Pol eta inh 79µM (no result: TDP1 inh)
Cc1cc(C)c(S(=O)(=O)/N=C2\C=CC(=O)C(Cl)=C2)c(C)c1	POLK inh inconclusive, Pol beta inh 35.5µM, POLI inh inconclusive, Pol eta inh inconclusive
COCCCc1cc(F)c(S(=O)(=O)N2CCN(S(=O)(=O)c3ccc4c(c3)OCCO4)CC2)cc1F	none (no result: POLK inh, Pol beta inh, POLI inh, Pol eta inh)
O=C(CSc1nc(C2CC2)nc2ccccc12)Nc1ccccc1	none
O=C(NN1C(=O)c2ccc3c4c(ccc(c24)C1=O)CC3)c1ccc(Br)cc1	POLK inh inconclusive
COc1ccc(C(=O)Nc2ccc3c(c2)N(C2CCCC2)C(=O)c2ccccc2S3)cc1OC	none
O=C(O)C1Cc2ccccc2CN1S(=O)(=O)c1ccc(Cl)cc1 (stereo not drawn)	Pol beta inh inconclusive, Pol eta inh inconclusive
O=C(O)c1c2c(nc3ccc(Cl)cc13)CCC2	Pol beta inh 16µM, Pol eta inh inconclusive (no result: TDP1 inh)
O=C(NC(=S)NNC(=O)c1cccs1)c1ccco1	none
COc1ccc(C(=O)CC(=O)c2ccc(C(C)(C)C)cc2)cc1	POLK inh inconclusive, TDP1 inh 20µM (no result: Pol beta inh)
CSCc1nc2sc(C(=O)Nc3nc(C)cs3)c(C)c2c(=O)[nH]1	POLI inh inconclusive, Pol eta inh 31.6µM
COc1ccc(-n2c(C)cc(/C=C3\C(=N)N4N=C(CC(=O)N5CCOCC5)SC4=NC3=O)c2C)cc1	POLK inh inconclusive, Pol beta inh 0.891µM, POLI inh 50.1µM, Pol eta inh 31.6µM
CC(NS(=O)(=O)c1ccc(Cl)cc1)C(=O)NCc1ccco1 (stereo not drawn)	Pol beta inh inconclusive, TDP1 inh inconclusive, POLI inh 71µM
O=C(c1ccc2ncsc2c1)N1CCCCC1	none
Cn1c(-c2ccc3nc(N)sc3c2)nc2cc(N)ccc21	POLK inh 71µM, Pol beta inh 20µM, TDP1 inh inconclusive, POLI inh 32µM, Pol eta inh inconclusive
CCc1ccc(CNC(=O)CSc2cc(=O)n(C)c3ccc(Cl)cc23)cc1	none
O=C(O)c1ccc(/C=C/C(=O)c2ccc3c(c2)OCCCO3)cc1	POLI inh inconclusive, Pol eta inh 22µM (no result: TDP1 inh)
O=C(Nc1ccccc1)c1ccc2c(O)c(S(=O)(=O)c3ccc(Cl)cc3)c(=O)[nH]c2c1	none
COc1ccc(NC(=O)CN(c2ccccc2)S(=O)(=O)N(C)C)cc1OC	POLK inh inconclusive, Pol beta inh 40µM, POLI inh 14µM, Pol eta inh 45µM
Cc1ccc(N[S+](=O)([O-])c2cc3c(cc2CCc2ccccc2)NC(=O)CO3)cc1C	none (no result: POLK inh, Pol beta inh, POLI inh, Pol eta inh)
COc1ccccc1CNC(=O)c1cc(S(=O)(=O)N2CCN(c3ccccc3)CC2)ccc1Cl	POLK inh inconclusive, POLI inh 89µM (no result: Pol beta inh, TDP1 inh)
CCCC[n+]1ccn(-c2nc3ccccc3nc2[N-]S(=O)(=O)c2ccc(Br)cc2)c1	Pol eta inh inconclusive
CCOC(=O)CN1C(=N)N(c2nc(NC(C)C)nc(OC)n2)CC1=O	POLI inh 79µM (no result: TDP1 inh)
Cc1cc(F)ccc1NC(=O)C1CCCN(S(=O)(=O)c2ccc3c(c2)CCCC(=O)N3)C1 (stereo not drawn)	none
CC12CCC(C/C1=N\N=C1\NC(=O)/C(=C\c3ccc(Cl)cc3)S1)C2(C)C (stereo not drawn)	Pol eta inh 50µM
Cc1cc(NS(=O)(=O)c2ccc(NC(=O)c3cnc4sccn4c3=O)cc2)nc(C)n1	POLK inh inconclusive, Pol beta inh inconclusive, POLI inh inconclusive, Pol eta inh 8.9µM (no result: TDP1 inh)
COC1=C2C[C@H](C)C[C@H](OC)[C@@H](O)[C@@H](C)C=C(C)[C@H](OC(N)=O)[C@@H](OC)C=CC=C(C)C(=O)NC(=CC1=O)C2=O	none (no result: Pol beta inh, Pol eta inh)
O=C(O)c1c2c(nc3ccc(S(=O)(=O)N4CCC(C(=O)NCc5ccccc5)CC4)cc13)CCCC2	none (no result: POLK inh, Pol beta inh, TDP1 inh, POLI inh)
CCN1C(=O)N/C(=C/c2ccc(C)o2)C1=O	Pol beta inh inconclusive, POLI inh 40µM
O=C1c2ccccc2C(=O)N1c1cc(=O)c2ccccc2[nH]1	none (no result: POLK inh, Pol beta inh, POLI inh, Pol eta inh)
CCCCCCCCCCCCCCCC(=O)N[C@@H](COP(=O)(O)O)C(=O)O	POLK inh 27µM! (no result: Pol beta inh, POLI inh, Pol eta inh)
CC(=O)N1CCc2c(sc3c2c(=O)n(CCc2ccccc2)c(=O)n3Cc2cccc(C)c2)C1	none
O=C(NCc1ccccc1Cl)c1ccc2c(O)c(S(=O)(=O)c3ccccc3)c(=O)[nH]c2c1	none
Cc1csc(NC(=O)C2CC(=O)N(c3ccc4c(c3)OCCO4)C2)n1 (stereo not drawn)	none (no result: Pol beta inh)
COC(=O)c1ccc(CSc2nc3c([nH]c4ccccc43)c(=O)n2-c2cc(C)cc(C)c2)o1	Pol beta inh inconclusive
CCCC1=NN2C(=N)/C(=C\c3ccc(OCCOc4ccc(NC(C)=O)cc4)c(OC)c3)C(=O)N=C2S1	Pol beta inh inconclusive, Pol eta inh 79µM (no result: TDP1 inh)
O=C(O)C1Cc2ccccc2CN1C(=O)COc1ccc(Cl)cc1 (stereo not drawn)	TDP1 inh inconclusive, Pol eta inh 31.6µM
Cc1ccc(C(=O)Nc2c(C(=O)NCc3ccc(Cl)cc3)sc3nc(C)cc(C)c23)cc1	none (no result: Pol eta inh)
Cc1cc(=O)n(CCCc2ccccc2)[nH]1	POLI inh 10µM (no result: Pol beta inh)
CCCC1=NN2C(=N)/C(=C\c3ccc(SCc4ccco4)o3)C(=O)N=C2S1	POLK inh 28.2µM, Pol beta inh 12.6µM, POLI inh 20µM, Pol eta inh 3.55µM (no result: TDP1 inh)
Nc1c(O)cccc1C(=O)O	POLK inh inconclusive, POLI inh 40µM (no result: Pol beta inh, TDP1 inh)
O=C1NN(c2cccc(Br)c2)C(=O)/C1=C/c1cccs1	POLI inh inconclusive, Pol eta inh 79µM (no result: TDP1 inh)
CC1(OC(=O)CCc2ccccc2)C(=O)C=C2C=C(c3ccsc3)OC=C2C1=O (stereo not drawn)	Pol beta inh 45µM (no result: POLK inh, POLI inh, Pol eta inh)
